# This excerpt belongs to a sample that is enriched for hits.
# SF-1 inh = inhibitors of human SF-1, primary screen, cell-based, CHO-K1, Gal4-SF-1 LBD, luciferase luminescence. 65,000 tested, 0.55% active. inhibition, % at 10 µM. CHO-K1 Gal4-SF-1 LBD luciferase reporter. Steroidogenic factor 1 (Homo sapiens), Q13285;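 active means inhibition above the mean inhibition of all tested compounds plus 3 SD, cut at about 48% in these data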;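 further: 0% = SF-1 transfected cells with DMSO and 100% = mock-transfected cells lacking SF-1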
# Target sequence (Q13285 whole entry, looked up, the tested form may be a part): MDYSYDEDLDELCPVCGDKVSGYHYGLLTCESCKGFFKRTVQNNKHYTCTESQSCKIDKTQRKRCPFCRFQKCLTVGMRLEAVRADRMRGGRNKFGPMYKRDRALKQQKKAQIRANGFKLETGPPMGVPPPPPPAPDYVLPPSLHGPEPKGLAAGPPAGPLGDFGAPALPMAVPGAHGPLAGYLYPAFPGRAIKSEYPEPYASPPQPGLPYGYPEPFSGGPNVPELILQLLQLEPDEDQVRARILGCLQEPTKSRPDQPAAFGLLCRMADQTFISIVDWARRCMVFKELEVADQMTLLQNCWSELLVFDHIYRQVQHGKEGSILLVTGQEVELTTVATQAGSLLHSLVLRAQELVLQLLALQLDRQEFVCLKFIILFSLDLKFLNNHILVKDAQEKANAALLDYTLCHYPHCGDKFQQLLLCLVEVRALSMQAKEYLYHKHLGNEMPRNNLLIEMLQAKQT
# * hit, by the source's call.
SMILES,SF-1 inh
CC(=O)C1=C(O)C(=O)N(CCc2c[nH]c3ccccc23)C1c1ccco1 (stereo unspecified),-3
COc1ccc(CNc2nc3c(c(=O)n(Cc4ccc(F)cc4)c(=O)n3C)n2C)cc1,5
O=C(Nc1nccs1)c1ccc(Cl)s1,-58
Cc1ccnc(NC(=O)CCCOc2cc(=O)n(C)c3ccccc23)c1,59*
O=C(Nc1ccccc1F)c1ccncc1,5
CCOC(=O)NCCc1ccc(OC)cc1,5
CN(c1ccc(C(=O)Nc2ccccc2C(F)(F)F)cc1)S(C)(=O)=O,-15
COc1cccc(-c2nc(-c3ccc(NC(=O)c4cccnc4)cc3)no2)c1,-55
COc1cccc(OC)c1NC(=O)Cc1nn(C)c(=O)c2ccccc12,-3
Cc1ccc(Cn2c(CN3CC(C)OC(C)C3)nc3c2c(=O)n(C)c(=O)n3C)cc1 (stereo unspecified),15
O=C(CCCc1cccs1)Nc1nc2c(s1)CCCC2,-73
CCOC(=O)c1sc(NC(=O)c2cc3c(C)nn(-c4ccccc4)c3s2)nc1C,8
CCOc1ccc(NS(=O)(=O)c2ccc(SC)cc2)cc1,0
Cc1ccc(-n2c(=O)cc(N3CCCCCC3)[nH]c2=O)cc1,-6
CCCCN(CC)C(=O)c1ccc(Cl)c(Cl)c1,-20
COc1cc2nc(=S)n3[nH]c(CCn4nc(C)cc4C)nc3c2cc1OC,61*
CCOC(=O)N1CCC(c2nc(C)sc2C(=O)O)CC1,-20
O=C(Nc1ccc(F)c(F)c1)c1ccc2c(c1)OCO2,-66
O=C(CN(C1CCCCC1)S(=O)(=O)c1ccc(Cl)cc1)NCCCO,-2
CN(CCc1ccccn1)C(=O)CN(C)S(=O)(=O)c1ccc2c(c1)c(=O)n(C)c(=O)n2C,4
COc1cccc2cc(NC(=O)C3CCCCC3)c(=O)oc12,-66
COc1cccc(CNC(=O)c2nnn(CC(=O)Nc3ccc(C)c(C)c3)c2N)c1,56*
Cc1cnc(C(=O)Nc2cccc3cccnc23)cn1,61*
Cc1cc(NC(=O)c2ccc3c(c2)OCCO3)no1,51*
COc1ccc(Cl)cc1-n1c(=S)sc2c(=O)[nH]c(SCC(=O)NCC3CCCO3)nc21 (stereo unspecified),5
SMILES,SF-1 inh
CCOC(=O)CSC(CC)C(=O)Nc1nnc(CC)s1 (stereo unspecified),-20
COC(=O)c1c(-c2cccnc2)csc1NC(=O)c1cc(C)on1,-80
Cc1cnc(NC(=O)COc2ccccc2Cl)s1,60*
Cc1ccc2occ(C(c3nnnn3Cc3ccccc3)N3CCOCC3)c(=O)c2c1 (stereo unspecified),-5
COc1cccc(N2CCN(c3ncnc4c3[nH]c3ccc(F)cc34)CC2C)c1 (stereo unspecified),96*
CCC(CC)C(=O)NCCc1cc2ccc(C)c(C)c2[nH]c1=O,4
CCOC(=O)c1cnc(-n2nc(C)cc2C)nc1NCc1ccc2c(c1)OCO2,22
O=C1c2ccccc2C(=O)C1c1ccc2ccccc2n1,72*
CS(=O)(=O)N(CC(=O)NCc1ccncc1)c1cc(Cl)cc(Cl)c1,14
CC(NC(=O)Nc1nnc(C(F)(F)F)s1)(C(F)(F)F)C(F)(F)F,94*
CN(C)C(=O)N1CCCC(C(=O)NCc2ccccc2)C1 (stereo unspecified),-2
CCOC(=O)N1CCN(CC(=O)Nc2cc(OCC)ccc2OCC)CC1,2
O=C(CC1OC(=O)c2ccccc21)c1ccco1 (stereo unspecified),2
COCc1cc(CN2CCCC2)c(O)c2ncccc12,50*
O=c1c(-c2ccc(F)cc2)coc2c3c(ccc12)OCCO3,-63
COC(=O)C(C)n1cnc2c(cnn2-c2ccc(Cl)cc2)c1=O (stereo unspecified),-53
COCCCN(C(C)=O)c1nc(-c2ccc(OC)cc2)cs1,-98
Cn1c(C(C#N)C(=O)c2ccco2)nc2ccccc21 (stereo unspecified),-59
O=S(=O)(/C=C/c1ccccc1)n1cnc2ccccc21,5
Cc1ccc2c(c1)c1ncnc(N3CCC4(CC3)OCCO4)c1n2C,-67
COc1ccc(CCCc2nnc(SCC(=O)Nc3nccs3)n2C)cc1C,-1
Cc1ccc2nc3c(cc(C#N)c(=O)n3CC3CCCO3)c(=O)n2c1 (stereo unspecified),-2
Cc1nnc(Sc2nc(Sc3nnc(C)s3)nc(N3CCN(C)CC3)n2)s1,96*
CCOC(=O)N1CCC(C(=O)Nc2ccc(OCC)cc2)CC1,-17
CCC(C)(C)n1nnnc1C(c1cccc(C#N)c1)N1CCN(c2cccc(C)c2C)CC1 (stereo unspecified),8
SMILES,SF-1 inh
COC(=O)c1ccc(NC(=O)c2ccc3c(c2)OCO3)cc1,-53
C=CCOC(=O)c1sc(NC(=O)c2ccco2)nc1C,-93
Cc1noc(C)c1COC(=O)c1cc2c3ccccc3n(C)c2s1,1
O=C(Nc1cccc2ccccc12)c1cnccn1,-63
O=C(CSc1ccccn1)N1CCN(c2ccccc2)CC1,-1
CC1=C(C)CC(C(=O)c2ccccc2)C(C(=O)O)C1 (stereo unspecified),20
Cc1ccc(-c2cc3nc(C)cc(NCc4ccco4)n3n2)cc1,-51
CCOC(=O)C(C)Oc1cccc2c(=O)n(CC(=O)Nc3ccc4c(c3)OCCO4)ccc12 (stereo unspecified),82*
CSc1nnnn1CCn1nnnc1SC,12
COc1cccc(-c2nc(CS(=O)(=O)CC(=O)N3CCN(C)CC3)c(C)o2)c1,-7
COC(=O)C1=C(CN2CCN(C)CC2)NC(=O)NC1c1cc(C)ccc1C (stereo unspecified),3
COc1ccc(-c2ccc(-c3nnn(CC(C)=O)n3)cc2)cc1,-90
Cc1ccc(Nc2cc(C)nn2-c2nc(C)cc(=O)[nH]2)cc1,96*
CCc1ccc(N2CCCn3c2nc2c3c(=O)n(CCN3CCOCC3)c(=O)n2C)cc1,-18
CCSc1nnc(NC(=O)c2cc3c(s2)CCCC3)s1,-52
Cc1nc2c3cnn(-c4ccc(C)c(C)c4)c3ncn2n1,-65
COc1ccc2cc(CCNC(=O)C3CC3)c(=O)[nH]c2c1,-5
COC(=O)C1=CN(C2CC2)C=C(C(=O)OC)C1c1ccccc1OC,-6
Cn1c(=O)c2nc(-c3ccc(Cl)cc3Cl)oc2c2ccccc21,-13
CC1CCCCC1NS(=O)(=O)c1ccc(S(=O)(=O)NCc2ccncc2)cc1 (stereo unspecified),70*
O=C(CCN1C(=O)C2CC=C(Cl)CC2C1=O)N1CCCCC1 (stereo unspecified),-3
CCOc1ccc(NC(=O)CN2CCN(CC(=O)Nc3ccc(F)c(F)c3)CC2)cc1,-5
c1ccc(-c2noc(-c3ccc4ccccc4c3)n2)nc1,91*
O=c1[nH]cnc2c1N1CCC2CC1,2
CC(C)c1cc(C(=O)NC2CCCCC2)no1,-54
SMILES,SF-1 inh
CCOC(=O)Cn1c(CN2CC(C)OC(C)C2)nc2c1c(=O)n(C)c(=O)n2C (stereo unspecified),0
COc1ccccc1NC(=O)N1CCN(c2ccccn2)CC1,13
Cc1ccccc1NC(=O)N1CCCC(c2nc(-c3ccc(C(C)C)cc3)no2)C1 (stereo unspecified),51*
CCN1C(=O)c2cccc3c(S(=O)(=O)NC(Cc4c[nH]c5ccccc45)C(=O)O)ccc1c23 (stereo unspecified),16
CC(CC#CCN1CCOCC1)OCCC#N (stereo unspecified),-17
C/C(N)=C(/C#N)C(=O)COC(=O)c1cc(C)n(-c2ccc(F)cc2)c1C,-65
